# Results from PubChem BioAssay (NCATS).
# Inconclusive results are not listed. A call without a number means that no potency is given here. Active and inactive are the calls of the source. Unless noted, the call rests on the fitted dose curve; in most records, active means well fitted inhibition curve with a large enough effect; inconclusive means small, poorly fitted or top-dose-only effect; inactive means flat fitted curve, though single readings scatter.
# Key:
# [1] = qHTS for identification of novel therapeutic agents for treatment of microphthalmiaassociated transcription factor (MiT) renal cell carcinoma (RCC) (AID 1963991; calls by dose curve); conditions: CellTiter-Glo, 48 h; for z-score: stronger effect = lower value; for Potency: active = Z-AUC below -0.8 in all three lines
# Procedure, shortened: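 UOK109/UOK124/UOK145 (TFE3 fusions, three partners); 500 cells/well; MIPE v4.0, 1912 cpds, 11 conc.; 48 h, 37 C; CellTiter-Glo, 15 min RT; lum. Norm.: DMSO 100%, empty 0%.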
# [2] = qHTS profiling for inhibitors of Plasmodium falciparum proliferation (AID 504749); further: nearly all actives have a fitted effect of over 60% in size; conditions: P. falciparum in erythrocytes, SYBR Green DNA, 72 h
# Procedure, shortened: (§1)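 Fluorescence of SYBR Green-bound parasite DNA, read at 485/535 nm, served as the growth measure. Infected erythrocytes were cultured with compound 72 h; artemisinin (0.29 uM) and DMSO wells defined the normalization range.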
# 3D7 = assay: as above; conditions: P. falciparum in erythrocytes, SYBR Green DNA, 72 h; series mostly up to 28.7 µM
# Procedure, shortened: as §1
# 7G8 = assay: as above; conditions: P. falciparum in erythrocytes, SYBR Green DNA, 72 h; series mostly up to 28.7 µM
# Procedure, shortened: as §1
# AA1029 = assay: as above; conditions: P. falciparum in erythrocytes, SYBR Green DNA, 72 h; series mostly up to 28.7 µM
# Procedure, shortened: as §1
# AS120 = assay: as above; conditions: P. falciparum in erythrocytes, SYBR Green DNA, 72 h; series mostly up to 28.7 µM
# Procedure, shortened: as §1
# ATS189 = assay: as above; conditions: P. falciparum in erythrocytes, SYBR Green DNA, 72 h; series mostly up to 28.7 µM
# Procedure, shortened: as §1
# ATS95 = assay: as above; conditions: P. falciparum in erythrocytes, SYBR Green DNA, 72 h; series mostly up to 28.7 µM
# Procedure, shortened: as §1
# C2A = assay: as above; conditions: P. falciparum in erythrocytes, SYBR Green DNA, 72 h; series mostly up to 28.7 µM
# Procedure, shortened: as §1
# CP185 = assay: as above; conditions: P. falciparum in erythrocytes, SYBR Green DNA, 72 h; series mostly up to 28.7 µM
# Procedure, shortened: as §1
# [3] = TFE3-RCC UOK109 viability, measured here: UOK109 Z-AUC
# [4] = TFE3-RCC viability, measured here: UOK124 Z-AUC
# [5] = TFE3-RCC viability, measured here: UOK145 Z-AUC
# [6] = at 28.7 µM (top of the series), parasite line A
# [7] = at 28.7 µM (top of the series), parasite line B
# [8] = at 12.8 µM (top of the series), parasite line A
# [9] = at 12.8 µM (top of the series), parasite line B
# Potency means the concentration at half of the fitted maximal effect.
Compound,"z-score [1, 3]","z-score [1, 4]","z-score [1, 5]","activity, negative = inhibition [2, 6]","activity, negative = inhibition [2, 7]",Potency (3D7),Potency (7G8),Potency (AA1029),Potency (AS120),Potency (ATS189),Potency (ATS95),Potency (C2A),Potency (CP185),Potency ([1]; TFE3-RCC UOK109 viability),Potency ([2]; parasite line A),Potency ([2]; parasite line B),"activity, negative = inhibition [2, 8]","activity, negative = inhibition [2, 9]"
O=C(C1CCCCC1)N1CC(=O)N2CCc3ccccc3C2C1 (centres undefined),-4.91,0.786,-3.49,,,,,,,,,,,,,,,
Cn1c(=O)c2[nH]cnc2n(C)c1=O,1.09,0.242,0.63,0.326% (inactive),0.99% (inactive),inactive,inactive,inactive,inactive,inactive,inactive,inactive,inactive,,,,,
CC1(C)O[C@H]2CC(=O)OC[C@]23[C@H]2CC[C@@]4(C)[C@H](c5ccoc5)OC(=O)[C@H]5O[C@]54[C@]2(C)C(=O)C[C@@H]13,0.617,0.649,1.11,,,,,,,,,,,,,,,
NCCS(=O)(=O)O,0.929,0.854,0.716,5.98% (inactive),-25.3% (inactive),inactive,inactive,inactive,inactive,inactive,inactive,inactive,inactive,,,,,
CN1C2CCC1CC(OC(=O)C(CO)c1ccccc1)C2 (centres undefined),0.361,0.456,0.45,,,,,,,,,,,,,,,
NC(CO)C(=O)NNCc1ccc(O)c(O)c1O (centres undefined),0.539,-0.122,0.506,,,,,,,,,,,,,,,
Cc1ccccc1N1C(=O)c2cc(S(N)(=O)=O)c(Cl)cc2NC1C (centres undefined),0.956,0.478,-0.147,,,,,,,,,,,,,,,
Cc1cc(C(C)(C)C)c(O)c(C)c1CC1=NCCN1,0.384,0.625,1.63,-4.77% (inactive),-3.69% (inactive),inactive,inactive,inactive,inactive,inactive,inactive,inactive,inactive,,,,,
COC(=O)Nc1nc2ccc(C(=O)c3cccs3)cc2[nH]1,-2.2,-3.02,-1.81,-6.79% (inactive),11.2% (inactive),inactive,inactive,inactive,inactive,inactive,inactive,,inactive,0.00833 µM (active),,,,
CC(C)(C)C(=O)Oc1ccc(S(=O)(=O)Nc2ccccc2C(=O)NCC(=O)O)cc1,0.584,0.0353,0.435,-0.829% (inactive),7.95% (inactive),inactive,inactive,inactive,inactive,inactive,inactive,inactive,inactive,,,,,
CCN1CCCC1CNC(=O)c1cc(S(=O)(=O)CC)c(N)cc1OC (centres undefined),0.976,0.754,0.815,,,,,,,,,,,,,,,
CN(CCOc1ccc(NS(C)(=O)=O)cc1)CCc1ccc(NS(C)(=O)=O)cc1,0.684,0.913,0.774,1.37% (inactive),5.56% (inactive),inactive,inactive,inactive,inactive,inactive,inactive,inactive,inactive,,,,,
C[C@](N)(Cc1ccc(O)c(O)c1)C(=O)O,0.112,-0.114,-0.0394,5.92% (inactive),-9.27% (inactive),inactive,inactive,inactive,inactive,inactive,inactive,inactive,inactive,,,,,
COc1ccccc1OCC(O)CN1CCN(CC(=O)Nc2c(C)cccc2C)CC1 (centres undefined),0.18,0.373,-0.0249,2.52% (inactive),-6.5% (inactive),inactive,inactive,inactive,inactive,inactive,inactive,inactive,inactive,,,,,
N[C@@H](Cc1c[nH]c2ccc(O)cc12)C(=O)O,0.236,0.415,0.556,15.9% (inactive),15.8% (inactive),inactive,inactive,inactive,inactive,inactive,inactive,inactive,inactive,,,,,
COc1ccccc1N1CCN(CC(O)COc2cccc3ccccc23)CC1 (centres undefined),0.719,0.448,-1.51,-3.66% (inactive),-18.8% (inactive),inactive,11.2 µM (active),inactive,inactive,inactive,inactive,inactive,inactive,,,,,
CCc1cccc2c3c([nH]c12)C(CC)(CC(=O)O)OCC3 (centres undefined),0.838,0.432,0.577,,,,,,,,,,,,,,,
O=C1c2c(O)ccc(O)c2C(=O)c2c(NCCNCCO)ccc(NCCNCCO)c21,-2.02,-1.52,-2.08,,,2 µM (active),1.26 µM (active),2.51 µM (active),2.24 µM (active),2.82 µM (active),2.24 µM (active),3.16 µM (active),3.16 µM (active),1.05 µM (active),3.16 µM (active),3.16 µM (active),,
COc1nc(C)nc(Cl)c1NC1=NCCN1,0.168,0.306,0.251,,,inactive,inactive,inactive,inactive,inactive,inactive,inactive,inactive,,,,1.48% (inactive),0.89% (inactive)
CCC1(C)CC(=O)NC1=O (centres undefined),0.867,0.609,0.715,,,,,,,,,,,,,,,

Compound,"z-score [1, 3]","z-score [1, 4]","z-score [1, 5]","activity, negative = inhibition [2, 6]","activity, negative = inhibition [2, 7]",Potency (3D7),Potency (7G8),Potency (AA1029),Potency (AS120),Potency (ATS189),Potency (ATS95),Potency (C2A),Potency (CP185),Potency ([1]; TFE3-RCC UOK109 viability),Potency ([2]; parasite line A),Potency ([2]; parasite line B),"activity, negative = inhibition [2, 8]","activity, negative = inhibition [2, 9]"
NCCCCCC(=O)O,0.855,0.487,0.828,,,inactive,inactive,inactive,inactive,inactive,inactive,inactive,inactive,,,,3.43% (inactive),5.54% (inactive)
Cc1cn([C@H]2C=C[C@@H](CO)O2)c(=O)[nH]c1=O,0.266,0.139,0.201,2.38% (inactive),-3.42% (inactive),inactive,inactive,inactive,inactive,inactive,inactive,inactive,inactive,,,,,
O=C(c1ccc(F)cc1)C1CCN(CCn2c(=O)[nH]c3ccccc3c2=O)CC1,0.795,0.577,0.595,5.58% (inactive),9.97% (inactive),inactive,5.01 µM (active),inactive,inactive,inactive,inactive,inactive,inactive,,,,,
NS(=O)(=O)c1cc2c(cc1Cl)NCNS2(=O)=O,0.106,0.843,0.437,1.79% (inactive),14.1% (inactive),inactive,inactive,inactive,inactive,inactive,inactive,inactive,inactive,,,,,
CC(C(=O)O)c1cccc(C(=O)c2ccccc2)c1 (centres undefined),0.978,0.474,0.0276,,,,,,,,,,,,,,,
CCOC(=O)Nc1ccc(NCc2ccc(F)cc2)nc1N,0.955,0.938,0.317,,,7.94 µM (active),10 µM (active),11.2 µM (active),12.6 µM (active),10 µM (active),,,,,7.94 µM (active),12.6 µM (active),,
COc1ccc(C2CNC(=O)C2)cc1OC1CCCC1 (centres undefined),0.4,0.743,0.539,,,,,,,,,,,,,,,
CC(=O)OCC(CCn1cnc2cnc(N)nc21)COC(C)=O,0.583,0.498,1.13,-2.23% (inactive),0.392% (inactive),inactive,inactive,inactive,inactive,inactive,inactive,inactive,inactive,,,,,
CC[C@@]1(O)C(=O)OCc2c1cc1n(c2=O)Cc2cc3c(CN(C)C)c(O)ccc3nc2-1,-0.963,-2.75,-1.63,,,5.62 µM (active),,7.08 µM (active),3.55 µM (active),,3.16 µM (active),8.91 µM (active),,5.9 µM (active),3.55 µM (active),7.08 µM (active),,
CC[N+](CC)(CC)CCOc1cccc(OCC[N+](CC)(CC)CC)c1OCC[N+](CC)(CC)CC,0.0594,0.771,-0.103,-0.0275% (inactive),10.3% (inactive),inactive,inactive,inactive,inactive,inactive,inactive,inactive,inactive,,,,,
CN(C)CCOC(c1ccccc1)c1ccccc1,,,,13.6% (inactive),11.2% (inactive),inactive,11.2 µM (active),,,,,,,,,,,
COc1ccc2[nH]cc(CCNC(C)=O)c2c1,,,,6.49% (inactive),12.1% (inactive),inactive,inactive,inactive,inactive,inactive,inactive,inactive,inactive,,,,,
CN1CCN2c3ccccc3Cc3ccccc3C2C1 (centres undefined),,,,6.93% (inactive),3.33% (inactive),inactive,inactive,inactive,inactive,inactive,inactive,inactive,inactive,,,,,
O=C1N(c2ccccc2)c2ccccc2C1(Cc1ccncc1)Cc1ccncc1,,,,1.98% (inactive),-9.11% (inactive),inactive,8.91 µM (active),inactive,inactive,inactive,inactive,inactive,inactive,,,,,
CCC1(c2ccccc2)C(=O)NCNC1=O,,,,6.87% (inactive),11.7% (inactive),inactive,inactive,inactive,inactive,inactive,inactive,inactive,inactive,,,,,
COc1cc2c(c(OC)c1OC)-c1ccc(OC)c(=O)cc1[C@@H](NC(C)=O)CC2,,,,-2.78% (inactive),6.74% (inactive),inactive,inactive,inactive,inactive,inactive,inactive,inactive,inactive,,,,,
Nc1c2c(nc3ccccc13)CCCC2,1.01,0.33,1.46,,,,,,,,,inactive,,,,,,
Cn1c(=O)c2c(ncn2C)n(C)c1=O,0.696,0.536,0.729,6.06% (inactive),8.5% (inactive),inactive,,inactive,inactive,inactive,inactive,inactive,inactive,,,,,
Cc1ccc(C(=O)Nc2ccc(S(=O)(=O)O)c3cc(S(=O)(=O)O)cc(S(=O)(=O)O)c23)cc1NC(=O)c1cccc(NC(=O)Nc2cccc(C(=O)Nc3cc(C(=O)Nc4ccc(S(=O)(=O)O)c5cc(S(=O)(=O)O)cc(S(=O)(=O)O)c45)ccc3C)c2)c1,0.0489,-1.39,-0.47,,,inactive,inactive,,,inactive,,inactive,inactive,,,,,
CS(=O)(=O)CCNCc1ccc(-c2ccc3ncnc(Nc4ccc(OCc5cccc(F)c5)c(Cl)c4)c3c2)o1,,,,6.38% (inactive),-5.13% (inactive),inactive,inactive,inactive,inactive,inactive,inactive,inactive,inactive,,,,,
